Assay results published in PubChem BioAssay AID504333 (National Center for Advancing Translational Sciences (NCATS), 2011).
Hit rate of the full screen: of about 360,000 compounds, about 16,000 (4.4%) were called active. About 9% were inconclusive and are not listed. Only a selection was taken, and actives are over-represented in it overall. Unmarked numbers belong to inactive results. The call rests on the fitted dose curve; in most records, active means well fitted inhibition curve with a large enough effect; inconclusive means small, poorly fitted or top-dose-only effect; inactive means no such curve, though single readings can be large or run the other way.

molecular target: Bromodomain adjacent to zinc finger domain protein 2B (Homo sapiens) (UniProt Q9UIF8); experiment: qHTS Assay for Inhibitors of BAZ2B; conditions: AlphaScreen BAZ2B-H3K14Ac peptide displacement; series mostly up to 114 µM; activity change, negative = inhibition: at the top concentration; further: nearly all actives have a fitted effect of over 60% in size
Excerpt: BAZ2B (bromodomain adjacent to zinc finger domain, 2B) belongs to a family of ubiquitously expressed bromodomain containing proteins, which biological function has not yet been elucidated. […] The interaction of BAZ2B with ISWI mediated by the BAZ1 motif has recently been described. […] The protocol is based on the AlphaScreen (PerkinElmer) displacement assay developed by NCGC [5], but uses the peptide ligand Biot-H3K14Ac, a high affinity binding partner for BAZ2B, in an AlphaScreen format. Although AlphaScreen has significant advantages with its utility in a variety of epigenetic target assays, the primary screening data provided in this deposition should be used with caution due to the prevalence of screening artifacts. The top compound concentration tested was 110uM in this assay, which increases number of actives and potential artifacts. An AlphaScreen counterscreen is highly recommended to be run against any putative actives to eliminate non-specific artifacts. Alternatively, one can use other AlphaScreen assays in PubChem to filter out promiscuous hits. Eberharter, A. et al. ACF1 improves the effectiveness of nucleosome mobilization by ISWI through PHD-histone contacts. The EMBO journal 23, 4029-4039. 2004. PMID: 15457208 [2] Jones, M.H. et al. A novel family of bromodomain genes. Genomics 63, 40-45. 2000. PMID: 10662543 [3] Yasgar, et al. Compound Management for Quantitative High-Throughput Screening. JALA. 2008 Apr;13(2):79-89. PMID: 18496600 [4] Inglese, et al. Quantitative high-throughput screening: a titration-based approach that efficiently identifies biological activities in large chemical libraries. Proc Natl Acad Sci. 1;103(31):11473-8. 2006. PMID: 16864780 [5] Quinn et al. A chemiluminescence-based method for identification of histone lysine methyltransferase inhibitors. Mol Biosyst 6(5): 782-8. 2010. PMID: 20567762 [6] Baell,Holloway. New substructure filters for removal of pan assay interference compounds (PAINS) from screening libraries and for their exclusion in bioassays. J Med Chem. 53(7):2719-40. 2010. PMID: 20131845 NIH Molecular Libraries Probe Production Network [MLPCN] NIH Chemical Genomics Center [NCGC] Structural Genomics Consortium (SGC) NIH Grant: 5U54 MH084681-02
To each well of a 1,536w plate, 2ul of BAZ2B protein (final 50nM) and 1ul biotinylated histone peptide acetylated at Lys14 [b-H3(5-23)K14Ac] (final 50nM) were added in 1x PBS buffer, pH 7.4, containing 0.01% Tween-20, using a nanoliter dispenser. Formation of a protein-peptide complex proceeded at room temperature for 30 min. A Kalypsys pin-tool was employed to transfer 23 nL of library compound solution in DMSO to each well. Following a 30 min incubation of the protein-peptide complex with compounds at room temperature, a mixture of 40 ug/mL each streptavidin-coated donor and nickel chelate acceptor AlphaScreen beads (final 10 ug/mL) were added in a 1ul dispense for a final volume of 4ul. A brief centrifugation followed (1000rpm, 1 min) and were then incubated protected from the light for 20 min at room temperature. Plates were read on an EnVision multilabel plate reader using the 1,536 plate HTS AlphaScreen aperture (excitation time 80 ms, measurement time 240 ms).
On the % scale 0 is the no-effect control and ±100 the full control effect; potency means the concentration at half of the fitted maximal effect.

Bromodomain adjacent to zinc finger domain protein 2B (Homo sapiens), sequence (Q9UIF8 whole entry, looked up, the tested form may be a part): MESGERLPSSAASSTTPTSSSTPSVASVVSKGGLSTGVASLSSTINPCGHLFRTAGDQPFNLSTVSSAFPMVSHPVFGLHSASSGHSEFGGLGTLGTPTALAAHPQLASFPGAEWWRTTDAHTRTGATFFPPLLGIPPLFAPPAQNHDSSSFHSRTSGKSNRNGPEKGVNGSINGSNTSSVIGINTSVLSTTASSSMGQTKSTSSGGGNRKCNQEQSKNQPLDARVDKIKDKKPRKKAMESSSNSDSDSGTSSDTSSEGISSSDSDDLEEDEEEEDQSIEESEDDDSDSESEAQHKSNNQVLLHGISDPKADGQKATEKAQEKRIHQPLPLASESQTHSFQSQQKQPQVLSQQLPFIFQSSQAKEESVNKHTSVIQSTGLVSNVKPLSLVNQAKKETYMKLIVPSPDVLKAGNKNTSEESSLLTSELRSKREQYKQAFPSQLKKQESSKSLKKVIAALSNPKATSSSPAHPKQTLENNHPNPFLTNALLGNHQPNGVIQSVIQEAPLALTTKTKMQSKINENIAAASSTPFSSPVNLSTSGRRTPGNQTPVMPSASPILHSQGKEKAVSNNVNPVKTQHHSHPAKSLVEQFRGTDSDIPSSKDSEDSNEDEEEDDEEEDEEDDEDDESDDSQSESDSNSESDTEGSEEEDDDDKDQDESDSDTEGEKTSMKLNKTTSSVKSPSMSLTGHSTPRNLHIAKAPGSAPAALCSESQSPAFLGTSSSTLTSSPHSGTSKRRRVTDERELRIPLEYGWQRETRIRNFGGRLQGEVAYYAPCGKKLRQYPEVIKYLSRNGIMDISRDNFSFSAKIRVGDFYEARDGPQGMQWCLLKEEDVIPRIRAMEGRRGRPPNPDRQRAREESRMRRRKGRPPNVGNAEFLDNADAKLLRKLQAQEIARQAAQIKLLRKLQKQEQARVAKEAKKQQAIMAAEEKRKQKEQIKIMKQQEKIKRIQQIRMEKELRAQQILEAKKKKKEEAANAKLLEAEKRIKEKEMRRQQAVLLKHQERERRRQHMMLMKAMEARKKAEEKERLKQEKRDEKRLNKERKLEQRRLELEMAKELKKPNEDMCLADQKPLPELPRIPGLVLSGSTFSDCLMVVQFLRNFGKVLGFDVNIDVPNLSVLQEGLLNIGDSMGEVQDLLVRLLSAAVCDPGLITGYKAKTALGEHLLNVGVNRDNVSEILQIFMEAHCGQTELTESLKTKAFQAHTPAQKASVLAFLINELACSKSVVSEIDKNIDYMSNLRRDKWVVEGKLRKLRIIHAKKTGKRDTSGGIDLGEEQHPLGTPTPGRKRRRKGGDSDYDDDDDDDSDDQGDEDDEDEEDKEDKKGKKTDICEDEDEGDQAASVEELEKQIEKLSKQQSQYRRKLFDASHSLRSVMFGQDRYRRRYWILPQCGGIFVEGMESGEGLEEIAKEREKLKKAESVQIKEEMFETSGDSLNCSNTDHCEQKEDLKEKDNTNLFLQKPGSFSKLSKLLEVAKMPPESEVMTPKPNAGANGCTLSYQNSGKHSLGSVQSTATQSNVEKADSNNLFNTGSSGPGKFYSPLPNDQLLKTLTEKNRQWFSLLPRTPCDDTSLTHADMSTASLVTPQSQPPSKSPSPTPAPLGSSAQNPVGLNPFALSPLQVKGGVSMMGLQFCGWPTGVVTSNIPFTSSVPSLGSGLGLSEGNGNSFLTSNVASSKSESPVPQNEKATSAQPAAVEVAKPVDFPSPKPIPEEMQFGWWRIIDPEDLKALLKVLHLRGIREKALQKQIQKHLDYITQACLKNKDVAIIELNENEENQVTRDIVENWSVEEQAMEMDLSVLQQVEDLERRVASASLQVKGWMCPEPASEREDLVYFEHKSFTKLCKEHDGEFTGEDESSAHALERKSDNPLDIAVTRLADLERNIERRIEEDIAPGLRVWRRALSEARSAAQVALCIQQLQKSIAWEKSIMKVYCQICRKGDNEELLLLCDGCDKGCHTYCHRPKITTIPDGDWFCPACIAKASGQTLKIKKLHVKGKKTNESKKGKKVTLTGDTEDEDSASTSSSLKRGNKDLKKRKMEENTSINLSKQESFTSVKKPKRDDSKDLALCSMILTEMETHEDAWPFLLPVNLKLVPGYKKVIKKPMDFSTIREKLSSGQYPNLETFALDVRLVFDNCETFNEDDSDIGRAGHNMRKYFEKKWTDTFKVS

| SMILES | activity change, negative = inhibition [%] | Potency |
| --- | --- | --- |
| c1ccc2sc(NN=C3CCCC3)nc2c1 | 1.97 |  |
| COc1ccc(CCN2C(=O)c3oc4cc(C)cc(C)c4c(=O)c3C2c2ccccc2F)cc1OC (stereo not given) | 7.46 |  |
| CCCN(CCC)C(=O)Cn1c(=O)n(-c2ccc(Cl)cc2)c(=O)c2c3c(sc21)CCCCC3 | 2.25 |  |
| COc1ccccc1Cn1c(CO)nc2ccccc21 | -9 |  |
| O=C(CSc1nc(=O)[nH]c2c1CCCC2)Nc1cc(C(F)(F)F)ccc1Cl | -4.05 |  |
| Cc1c(C(=O)Nc2ccccn2)oc2ccc(Br)cc12 | -26.1 |  |
| O=C(CC1N=C2c3ccccc3N=C(SCc3ccc(F)cc3)N2C1=O)NCc1cccs1 (stereo not given) | 9.88 |  |
| CCOC(=O)c1ccc(NC(=O)c2nc[nH]c2C(=O)NCc2ccccc2)cc1 | 3.08 |  |
| Cc1cc(C)cc(OCC(=O)Nc2nc(-c3ccc(F)cc3)ns2)c1 | -2.4 |  |
| O=C(CSc1oc(-c2ccco2)nc1S(=O)(=O)c1ccc(Cl)cc1)c1ccccc1 | 15.2 |  |
| COC(=O)c1ccc(/C=N/NC(=O)C(=O)N2CCCCCC2)cc1 | -12.8 |  |
| COc1ccc(OC)c(-c2noc(N3CCN(c4cc(Cl)ccc4C)CC3)n2)c1 | 0.334 |  |
| CCC(=O)Nc1sc(C(=O)Nc2ccccc2)c(C)c1C(=O)OC | -18 |  |
| CC(C)c1ccc(S(=O)(=O)Nc2ccc(O)c(Sc3nc4ccccc4s3)c2)cc1 |  | 25.1 µM (active) |
| Cc1c(C(=O)NCc2ccccc2Br)oc2ccc3c(c12)C(=O)CC(C)(C)O3 | -5.06 |  |
| COc1ccc(CCC(=O)NCCc2csc(-c3ccc(Cl)cc3)n2)cc1 | -4.25 |  |
| CC(C)CC(=O)N1CCN(Cc2cccc(Cl)c2)CC1 | -27.4 |  |
| COc1cccc(NC(=O)C2C(c3ccccc3)C2(Cl)Cl)c1 (stereo not given) | 3.62 |  |
| COc1ccc2c(CNCCc3ccccc3C)c(C(=O)O)n(Cc3ccccc3C)c2c1 | -11.2 |  |
| Cc1ccc(-c2nn3c(=O)cc(CN4CCN(C(=O)Nc5cccc(C(F)(F)F)c5)CC4)nc3s2)cc1 | -22.9 |  |
| COc1ccc(/C(O)=C2/C(=O)C(=O)N(CCCN(C)C)C2c2ccccc2)cc1OC (stereo not given) | 6.91 |  |
| CCOC(=O)C1CCN(c2ccc(C(=O)O)cc2[N+](=O)[O-])CC1 | 4.06 |  |
| COc1ccc(CC(=O)N/N=C/c2cc([N+](=O)[O-])cc(Br)c2O)cc1 | -17.4 |  |
| Cc1ccc(CCCOC(=O)C[N+]2(C)CCCC2)cc1 |  | 50.1 µM (active) |
| COC(=O)CCNc1ccc2c(c1)OCCO2 | 6.99 |  |

| SMILES | activity change, negative = inhibition [%] | Potency |
| --- | --- | --- |
| CCc1nc2cccnc2n1-c1ccc(CC(=O)Nc2c(C)cccc2C)cc1 | -2.4 |  |
| CCOC(=O)c1ccc[n+](CC(=O)Nc2ccccc2OC(F)F)c1 | -1.09 |  |
| COc1ccc(C)cc1NC(=O)COCc1cc(-c2cccs2)on1 | 33.5 |  |
| Cc1ccc2cccc(NC(=O)c3ccc(OC(C)C)cc3)c2n1 | -7.03 |  |
| O=C(CN1C(=O)COc2ccc(S(=O)(=O)N3CCOCC3)cc21)N1CCN(c2cccc(Cl)c2)CC1 | -21.7 |  |
| O=C(Nc1cccnc1)c1ccc(Cl)cc1[N+](=O)[O-] | -25.8 |  |
| ON=C1/C(=N\O)CC2(C/C1=N/O)OCCO2 |  | 22.4 µM (active) |
| COc1ccccc1Nc1nc(N)nc(CN(C)C2CCCCC2)n1 |  | 10 µM (active) |
| COc1ccc(CCNC(=O)c2ccc3c(c2)nc(C)n3-c2ccc(Br)cc2)cc1OC | -23.5 |  |
| CCc1ccccc1NC(=O)CSc1nnc(-c2ccccc2)c(-c2ccccc2)n1 | -21.5 |  |
| Cc1ccc(CSc2nc3cccnc3n2Cc2ccc(C(=O)NC3CC3)cc2)cc1 | 6.32 |  |
| Cc1ccc(Cl)cc1N1CCN(C(=O)C2CCC(CNS(=O)(=O)c3cccs3)CC2)CC1 (stereo not given) | -14.2 |  |
| Oc1ccc(CNc2ccccc2O)cc1 |  | 44.7 µM (active) |
| O=C(Nc1ccc2nc(SCCOc3ccccc3Cl)sc2c1)c1ccco1 | -28.6 |  |
| Cc1ccnc(-n2sc3ccccc3c2=O)n1 |  | 25.1 µM (active) |
| CCN(C(=O)Cc1nc(N)n[nH]1)C1(C(=O)Nc2ccccc2)CCCCC1 |  | 20 µM (active) |
| Cn1ccc2cc(S(=O)(=O)N3CCCC(C(=O)NCc4ccccc4F)C3)ccc21 (stereo not given) | -3.06 |  |
| CC(C)(C)OC(=O)NNc1c2ccccc2nc2ccccc12 | -38.3 |  |
| Cc1cc2c(cc1C)N(C(=O)CN1C(=O)c3ccccc3C1=O)C(C)(C)c1ssc(=S)c1-2 |  | 8.91 µM (active) |
| Cc1cccc(-n2ccnc2SCC(=O)Nc2cccc3ccccc23)c1C |  | 14.1 µM (active) |
| Cc1ccsc1C(=O)NCCc1ccco1 |  | 56.2 µM (active) |
| CCNS(=O)(=O)c1cc(-c2nnc(Nc3cccc(C(F)(F)F)c3)c3ccccc23)ccc1C | -3.61 |  |
| Cc1nn(-c2ccc([N+](=O)[O-])cc2)c(N)c1-c1ccccc1 |  | 70.8 µM (active) |
| CCCN(CCC)S(=O)(=O)c1ccc(C(=O)Nc2sc3c(c2C(=O)OC)CCN(CC)C3)cc1 | 5.32 |  |
| COc1ccc(-c2noc(CSc3nc(C)cc(=O)[nH]3)n2)cc1OC | -17.2 |  |
